Test results as given in the supplement of paper PMC10849652.
Targets with a hit are over-represented here; the source holds about 7,900 in all. About 0.6% of all pairs of compound and target were hits.

Assays:
Experiment in all cases: log2 fold change, soluble protein after heating vs DMSO (PISA); higher = thermal stabilisation; K562 cells, 10 uM, 30 min; active = over 0.2 and 3.5 SD of the protein, either way, in both replicates (recomputed)
[1] = compound: NC(=O)Nc1cc(-c2cccc(F)c2)sc1C(=O)N[C@H]1CCCNC1
Method in brief: (§1)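 Aliquots of K562 cells (2×10^6 cells/mL) treated with 10 μM compound for 30 min were heated for 3 min over 48°C-58°C. After pooling and extraction in PBS with 0.5% NP-40 at 4°C, soluble protein from a 21,000xg, 90 min spin was quantified by TMTpro 16plex LC-MS/MS with channel sums equalised. Thermal stability is expressed against control samples, from duplicates, as a log2 fold change.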

[2] = compound: NC(=O)c1cnc(N[C@@H]2CCCC[C@@H]2N)nc1Nc1cccc(-n2nccn2)c1
Method in brief: as §1

[3] = compound: NC1(c2ccc(-c3nc4ccn5c(=O)[nH]nc5c4cc3-c3ccccc3)cc2)CCC1
Method in brief: as §1

[4] = compound: NCC(=O)Nc1ccc(-n2nc(C(F)(F)F)cc2-c2ccc3c(ccc4ccccc43)c2)cc1
Method in brief: as §1

entinostat = compound: Nc1ccccc1NC(=O)c1ccc(CNC(=O)OCc2cccnc2)cc1 [entinostat]
Method in brief: as §1

vorinostat = compound: O=C(CCCCCCC(=O)Nc1ccccc1)NO [vorinostat]
Method in brief: as §1

citarinostat = compound: O=C(CCCCCCNC(=O)c1cnc(N(c2ccccc2)c2ccccc2Cl)nc1)NO [citarinostat]
Method in brief: as §1

silmitasertib = compound: O=C(O)c1ccc2c(c1)nc(Nc1cccc(Cl)c1)c1ccncc12 [silmitasertib]
Method in brief: as §1

[5] = compound: O=C1NC(=O)C(c2cnc3ccccn23)=C1c1cn2c3c(cc(F)cc13)CN(C(=O)N1CCCCC1)CC2
Method in brief: as §1

[6] = compound: c1cc(OCCN2CCCCC2)cc(-c2n[nH]c3ccc(-c4nnc[nH]4)cc23)c1
Method in brief: as §1

Measured: log2 fold change

STEAP3 isoform 2 (UniProt Q658P3)
Chain of UniProt Q658P3 (Q658P3 whole entry, looked up): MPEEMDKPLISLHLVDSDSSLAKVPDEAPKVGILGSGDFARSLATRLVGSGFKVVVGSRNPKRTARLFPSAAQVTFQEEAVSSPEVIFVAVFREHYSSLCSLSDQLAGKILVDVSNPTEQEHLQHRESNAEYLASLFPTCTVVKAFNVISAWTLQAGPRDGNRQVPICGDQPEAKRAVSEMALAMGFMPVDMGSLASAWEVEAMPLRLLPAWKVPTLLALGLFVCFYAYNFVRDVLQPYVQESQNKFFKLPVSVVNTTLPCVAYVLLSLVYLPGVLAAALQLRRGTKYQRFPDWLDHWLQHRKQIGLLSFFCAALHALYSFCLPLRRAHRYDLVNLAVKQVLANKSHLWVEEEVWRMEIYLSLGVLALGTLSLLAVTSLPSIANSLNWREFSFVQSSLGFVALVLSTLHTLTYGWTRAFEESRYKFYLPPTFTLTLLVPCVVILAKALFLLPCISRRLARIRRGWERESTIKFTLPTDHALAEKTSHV
inactive: [1] -0.13 | [2] 0.076 | [3] -0.042 | [4] -0.006 | entinostat 0.008 | vorinostat 0.086 | citarinostat 0.013 | silmitasertib 0 | [5] -0.028 | [6] -0.082

SMC5 (UniProt Q8IY18)
inactive: [1] 0.057 | [2] -0.034 | [3] -0.083 | [4] -0.051 | entinostat -0.033 | vorinostat 0.017 | citarinostat -0.021 | silmitasertib 0.052 | [5] -0.1 | [6] -0.051

STX17 (UniProt P56962)
inactive: [1] 0.027 | [2] -0.073 | [3] -0.096 | [4] 0.126 | entinostat -0.001 | vorinostat -0.02 | citarinostat 0.254 | silmitasertib 0.087 | [5] -0.026 | [6] -0.059

SLC25A42 (UniProt Q86VD7)
inactive: [1] 0.121 | [2] 0.021 | [3] -0.015 | [4] 0.05 | entinostat -0.027 | vorinostat -0.102 | citarinostat -0.015 | silmitasertib -0.033 | [5] -0.034 | [6] -0.046

TGFBI (UniProt Q15582)
Chain of UniProt Q15582 (Q15582 whole entry, looked up): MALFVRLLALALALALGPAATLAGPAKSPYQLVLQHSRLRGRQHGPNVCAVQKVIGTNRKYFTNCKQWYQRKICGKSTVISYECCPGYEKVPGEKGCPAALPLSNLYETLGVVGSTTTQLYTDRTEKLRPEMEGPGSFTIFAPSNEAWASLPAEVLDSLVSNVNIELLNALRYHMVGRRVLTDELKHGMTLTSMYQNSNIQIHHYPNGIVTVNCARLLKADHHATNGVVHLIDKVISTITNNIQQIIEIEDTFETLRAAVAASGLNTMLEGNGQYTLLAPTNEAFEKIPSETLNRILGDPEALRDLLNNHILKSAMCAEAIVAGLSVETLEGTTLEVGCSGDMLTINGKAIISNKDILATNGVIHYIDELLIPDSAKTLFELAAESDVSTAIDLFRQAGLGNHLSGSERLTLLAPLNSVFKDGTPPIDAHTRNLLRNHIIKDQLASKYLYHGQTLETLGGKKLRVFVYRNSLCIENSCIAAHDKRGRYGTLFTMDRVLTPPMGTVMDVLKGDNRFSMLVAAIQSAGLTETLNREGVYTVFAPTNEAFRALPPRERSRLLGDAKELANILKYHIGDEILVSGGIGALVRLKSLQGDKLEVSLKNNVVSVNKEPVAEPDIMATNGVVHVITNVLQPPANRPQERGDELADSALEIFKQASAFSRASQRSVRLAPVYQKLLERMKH
inactive: [1] -0.037 | [2] -0.136 | [3] -0.116 | [4] -0.116 | entinostat 0.056 | vorinostat 0.309 | citarinostat -0.056 | silmitasertib 0.114 | [5] -0.01 | [6] 0.202

TIPRL (UniProt O75663)
inactive: [1] -0.057 | [2] -0.114 | [4] -0.068 | entinostat 0.033 | vorinostat 0.095 | citarinostat 0.069 | silmitasertib -0.032 | [5] -0.06 | [6] -0.012
active: [3] -0.209

TAOK3 (UniProt Q9H2K8)
Chain of UniProt Q9H2K8 (Q9H2K8 whole entry, looked up): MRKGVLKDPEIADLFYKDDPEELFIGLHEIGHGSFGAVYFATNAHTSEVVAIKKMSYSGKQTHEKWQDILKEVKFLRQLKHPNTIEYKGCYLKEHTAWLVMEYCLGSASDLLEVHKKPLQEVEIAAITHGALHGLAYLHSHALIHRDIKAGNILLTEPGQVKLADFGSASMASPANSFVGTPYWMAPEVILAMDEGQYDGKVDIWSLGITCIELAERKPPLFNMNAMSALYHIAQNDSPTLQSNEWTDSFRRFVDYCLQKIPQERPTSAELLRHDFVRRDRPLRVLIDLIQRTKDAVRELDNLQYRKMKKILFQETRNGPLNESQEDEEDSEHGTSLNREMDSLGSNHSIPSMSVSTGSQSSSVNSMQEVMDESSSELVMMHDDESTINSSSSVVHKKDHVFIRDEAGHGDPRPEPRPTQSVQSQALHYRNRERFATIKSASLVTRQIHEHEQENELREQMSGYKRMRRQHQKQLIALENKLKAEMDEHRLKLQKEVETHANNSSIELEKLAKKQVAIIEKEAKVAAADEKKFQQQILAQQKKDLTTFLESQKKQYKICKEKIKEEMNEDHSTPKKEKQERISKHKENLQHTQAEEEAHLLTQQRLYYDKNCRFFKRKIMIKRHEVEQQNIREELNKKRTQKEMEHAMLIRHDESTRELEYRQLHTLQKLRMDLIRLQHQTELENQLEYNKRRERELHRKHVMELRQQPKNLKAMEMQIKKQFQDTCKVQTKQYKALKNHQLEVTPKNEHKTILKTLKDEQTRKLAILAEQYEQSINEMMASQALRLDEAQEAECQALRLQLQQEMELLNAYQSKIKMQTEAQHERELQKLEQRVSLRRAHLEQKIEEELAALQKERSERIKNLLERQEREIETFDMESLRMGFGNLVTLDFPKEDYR
inactive: [1] -0.013 | [2] -0.149 | [3] -0.048 | [4] 0 | entinostat 0.034 | vorinostat 0.036 | citarinostat 0.106 | silmitasertib 0 | [5] 0.021 | [6] -0.203

SMIM20 isoform 2 (UniProt Q8N5G0)
inactive: [1] -0.056 | [2] -0.032 | [3] 0 | [4] 0.002 | entinostat 0.031 | vorinostat 0.057 | citarinostat -0.004 | silmitasertib -0.01 | [5] -0.154 | [6] -0.049

SLC25A36 (UniProt Q96CQ1)
inactive: [1] 0.131 | [2] 0.035 | [3] 0.015 | [4] -0.123 | entinostat 0.036 | vorinostat 0.003 | citarinostat 0.063 | silmitasertib 0.106 | [5] 0.027 | [6] 0.028

STARD3NL (UniProt O95772)
inactive: [1] 0.018 | [2] -0.104 | [4] -0.031 | entinostat 0.093 | vorinostat 0.037 | citarinostat 0.004 | silmitasertib 0.044 | [5] -0.013 | [6] 0.035
active: [3] -0.413

TIAL1 isoform 2 (UniProt Q01085)
inactive: [1] -0.014 | [2] -0.026 | [3] -0.05 | [4] -0.048 | entinostat -0.005 | vorinostat 0.025 | citarinostat -0.002 | silmitasertib -0.003 | [5] 0.003 | [6] -0.036

SRP68 (UniProt Q9UHB9)
inactive: [1] -0.068 | [2] -0.08 | [3] -0.094 | [4] -0.035 | entinostat 0.101 | vorinostat 0.08 | citarinostat 0.095 | silmitasertib 0.08 | [5] 0.096 | [6] -0.062

SLC6A6 (UniProt P31641)
Chain of UniProt P31641 (P31641 whole entry, looked up): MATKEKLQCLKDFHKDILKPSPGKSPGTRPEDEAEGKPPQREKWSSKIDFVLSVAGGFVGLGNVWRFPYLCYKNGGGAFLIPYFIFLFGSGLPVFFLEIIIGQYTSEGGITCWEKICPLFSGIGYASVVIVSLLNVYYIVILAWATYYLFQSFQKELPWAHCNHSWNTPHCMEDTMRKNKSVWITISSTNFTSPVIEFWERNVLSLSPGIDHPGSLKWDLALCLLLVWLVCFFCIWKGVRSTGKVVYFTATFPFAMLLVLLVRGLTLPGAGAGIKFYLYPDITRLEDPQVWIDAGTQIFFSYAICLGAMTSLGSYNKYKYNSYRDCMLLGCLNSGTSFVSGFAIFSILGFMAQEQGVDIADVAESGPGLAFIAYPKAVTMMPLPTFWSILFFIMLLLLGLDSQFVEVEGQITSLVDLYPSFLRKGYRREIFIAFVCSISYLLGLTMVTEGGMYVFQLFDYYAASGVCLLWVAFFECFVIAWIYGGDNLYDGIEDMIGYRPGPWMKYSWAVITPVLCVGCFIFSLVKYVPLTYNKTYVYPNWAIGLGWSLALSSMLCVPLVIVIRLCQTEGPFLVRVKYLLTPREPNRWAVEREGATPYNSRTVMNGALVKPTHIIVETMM
inactive: [1] -0.099 | [2] 0.03 | [3] 0.024 | [4] -0.19 | entinostat -0.031 | vorinostat -0.059 | citarinostat 0.065 | silmitasertib 0.039 | [5] 0.086
active: [6] 0.269

SYF2 (UniProt O95926)
Chain of UniProt O95926 (O95926 whole entry, looked up): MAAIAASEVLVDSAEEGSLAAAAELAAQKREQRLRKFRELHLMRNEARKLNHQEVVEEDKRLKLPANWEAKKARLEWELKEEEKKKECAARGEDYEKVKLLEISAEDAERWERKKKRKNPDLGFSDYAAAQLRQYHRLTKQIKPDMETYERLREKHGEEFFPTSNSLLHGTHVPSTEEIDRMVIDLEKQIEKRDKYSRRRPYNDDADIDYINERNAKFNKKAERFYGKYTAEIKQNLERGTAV
inactive: [1] 0.099 | [2] 0.089 | [3] -0.032 | [4] 0.101 | entinostat -0.022 | vorinostat -0.11 | citarinostat -0.069 | silmitasertib 0.016 | [5] 0.14 | [6] -0.153

SNRPD3 (UniProt P62318)
active: [5] 0.271
inactive: [1] 0.034 | [2] -0.01 | [3] 0.025 | [4] 0.013 | entinostat -0.059 | vorinostat -0.067 | citarinostat -0.019 | silmitasertib 0.092 | [6] -0.055

THYN1 (UniProt Q9P016)
Chain of UniProt Q9P016 (Q9P016 whole entry, looked up): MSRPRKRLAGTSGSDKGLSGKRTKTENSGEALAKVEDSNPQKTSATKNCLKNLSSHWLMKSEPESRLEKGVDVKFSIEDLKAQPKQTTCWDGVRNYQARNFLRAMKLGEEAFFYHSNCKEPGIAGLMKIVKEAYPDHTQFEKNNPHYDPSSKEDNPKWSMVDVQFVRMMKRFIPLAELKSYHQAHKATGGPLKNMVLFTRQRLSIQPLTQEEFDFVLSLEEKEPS
inactive: [1] 0 | [2] -0.011 | [3] -0.048 | [4] -0.103 | entinostat -0.004 | vorinostat 0.011 | citarinostat 0.008 | silmitasertib -0.011 | [5] -0.022 | [6] -0.034

SNX5 (UniProt Q9Y5X3)
Chain of UniProt Q9Y5X3 (Q9Y5X3 whole entry, looked up): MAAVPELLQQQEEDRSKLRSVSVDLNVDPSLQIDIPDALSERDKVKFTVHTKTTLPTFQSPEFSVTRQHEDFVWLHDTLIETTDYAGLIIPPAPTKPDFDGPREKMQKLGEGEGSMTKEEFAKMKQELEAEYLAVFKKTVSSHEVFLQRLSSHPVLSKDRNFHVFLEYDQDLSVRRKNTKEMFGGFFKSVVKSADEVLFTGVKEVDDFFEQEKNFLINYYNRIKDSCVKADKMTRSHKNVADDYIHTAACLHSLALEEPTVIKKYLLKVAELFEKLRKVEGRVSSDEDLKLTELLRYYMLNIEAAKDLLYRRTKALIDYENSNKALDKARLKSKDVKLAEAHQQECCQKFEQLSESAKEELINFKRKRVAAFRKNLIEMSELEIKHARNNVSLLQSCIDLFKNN
inactive: [1] -0.022 | [2] -0.275 | [4] -0.037 | entinostat 0.078 | vorinostat 0.108 | citarinostat 0.09 | silmitasertib -0.061 | [5] -0.006 | [6] -0.11
active: [3] -0.332

SPART (UniProt Q8N0X7)
inactive: [1] -0.032 | [2] -0.105 | [3] -0.053 | [4] 0.006 | entinostat 0.043 | vorinostat -0.032 | citarinostat 0.015 | silmitasertib 0.081 | [5] -0.024 | [6] 0.04

SPAST (UniProt Q9UBP0)
inactive: [1] 0.027 | [2] -0.003 | [3] -0.12 | [4] -0.109 | entinostat 0.075 | vorinostat 0.033 | citarinostat 0.058 | silmitasertib 0.028 | [5] -0.035 | [6] -0.029

TARBP1 (UniProt Q13395)
inactive: [1] -0.033 | [2] 0.048 | [3] -0.027 | [4] 0.014 | entinostat -0.044 | vorinostat 0.003 | citarinostat 0.079 | silmitasertib 0.034 | [5] 0.053 | [6] 0

TBC1D20 isoform 3 (UniProt Q96BZ9)
inactive: [1] -0.062 | [2] 0.052 | [3] 0.027 | [4] -0.08 | entinostat 0.026 | vorinostat 0.033 | citarinostat 0.293 | silmitasertib 0.03 | [5] -0.007 | [6] 0.03

STK38L (UniProt Q9Y2H1)
inactive: [1] -0.046 | [2] -0.015 | [3] -0.117 | [4] 0.078 | entinostat 0.109 | vorinostat 0.02 | citarinostat 0.036 | silmitasertib 0.101 | [5] -0.078 | [6] 0.05

STK26 (UniProt Q9P289)
Chain of UniProt Q9P289 (Q9P289 whole entry, looked up): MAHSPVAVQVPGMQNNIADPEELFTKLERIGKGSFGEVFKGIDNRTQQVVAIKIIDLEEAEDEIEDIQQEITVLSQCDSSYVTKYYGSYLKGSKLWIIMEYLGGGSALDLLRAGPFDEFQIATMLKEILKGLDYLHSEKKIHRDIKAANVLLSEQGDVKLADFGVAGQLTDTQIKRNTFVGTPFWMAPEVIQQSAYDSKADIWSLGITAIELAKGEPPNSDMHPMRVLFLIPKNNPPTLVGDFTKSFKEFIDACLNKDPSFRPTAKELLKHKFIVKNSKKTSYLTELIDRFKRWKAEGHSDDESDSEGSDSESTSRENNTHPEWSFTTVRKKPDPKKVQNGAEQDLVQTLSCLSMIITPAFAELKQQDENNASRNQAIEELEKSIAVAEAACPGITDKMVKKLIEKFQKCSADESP
inactive: [1] 0.07 | [2] -0.005 | [3] -0.111 | [4] -0.057 | entinostat -0.063 | vorinostat 0.034 | citarinostat 0.092 | silmitasertib 0.069 | [5] -0.017 | [6] -0.007

TFAM (UniProt Q00059)
Chain of UniProt Q00059 (Q00059 whole entry, looked up): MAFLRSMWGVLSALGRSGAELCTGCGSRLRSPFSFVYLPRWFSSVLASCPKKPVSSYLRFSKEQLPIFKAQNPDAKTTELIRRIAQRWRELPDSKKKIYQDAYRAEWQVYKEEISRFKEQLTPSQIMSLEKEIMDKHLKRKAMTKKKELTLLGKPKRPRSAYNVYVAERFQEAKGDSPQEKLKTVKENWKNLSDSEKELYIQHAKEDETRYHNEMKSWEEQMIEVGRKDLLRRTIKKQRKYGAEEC
inactive: [1] -0.079 | [2] -0.006 | [3] 0.085 | [4] 0.011 | entinostat -0.035 | vorinostat 0.005 | citarinostat -0.151 | silmitasertib 0.011 | [5] 0.06 | [6] -0.115

TFB2M (UniProt Q9H5Q4)
inactive: [1] -0.029 | [2] -0.066 | [3] -0.187 | [4] -0.066 | entinostat 0.054 | vorinostat 0.027 | citarinostat 0.01 | silmitasertib 0.046 | [5] -0.024 | [6] 0.003

SNUPN (UniProt O95149)
inactive: [1] -0.031 | [2] -0.06 | [3] -0.095 | [4] -0.063 | entinostat 0.06 | vorinostat 0.027 | citarinostat -0.082 | silmitasertib 0.027 | [5] -0.077 | [6] 0.071

SOAT1 (UniProt P35610)
inactive: [1] -0.073 | [2] -0.049 | [3] -0.171 | [4] -0.045 | entinostat 0.029 | vorinostat -0.063 | citarinostat 0.112 | silmitasertib 0.084 | [5] -0.098 | [6] -0.185

STK38 (UniProt Q15208)
inactive: [1] -0.072 | [2] -0.077 | [3] -0.11 | [4] -0.062 | entinostat 0.129 | vorinostat 0.016 | citarinostat 0.097 | silmitasertib 0.061 | [5] 0.004 | [6] -0.086

SURF1 (UniProt Q15526)
inactive: [1] -0.007 | [2] 0.014 | [3] -0.176 | [4] -0.135 | entinostat 0.077 | vorinostat 0.059 | citarinostat 0.112 | silmitasertib -0.04 | [5] -0.031 | [6] -0.043

TLK1 (UniProt Q9UKI8)
Chain of UniProt Q9UKI8 (Q9UKI8 whole entry, looked up): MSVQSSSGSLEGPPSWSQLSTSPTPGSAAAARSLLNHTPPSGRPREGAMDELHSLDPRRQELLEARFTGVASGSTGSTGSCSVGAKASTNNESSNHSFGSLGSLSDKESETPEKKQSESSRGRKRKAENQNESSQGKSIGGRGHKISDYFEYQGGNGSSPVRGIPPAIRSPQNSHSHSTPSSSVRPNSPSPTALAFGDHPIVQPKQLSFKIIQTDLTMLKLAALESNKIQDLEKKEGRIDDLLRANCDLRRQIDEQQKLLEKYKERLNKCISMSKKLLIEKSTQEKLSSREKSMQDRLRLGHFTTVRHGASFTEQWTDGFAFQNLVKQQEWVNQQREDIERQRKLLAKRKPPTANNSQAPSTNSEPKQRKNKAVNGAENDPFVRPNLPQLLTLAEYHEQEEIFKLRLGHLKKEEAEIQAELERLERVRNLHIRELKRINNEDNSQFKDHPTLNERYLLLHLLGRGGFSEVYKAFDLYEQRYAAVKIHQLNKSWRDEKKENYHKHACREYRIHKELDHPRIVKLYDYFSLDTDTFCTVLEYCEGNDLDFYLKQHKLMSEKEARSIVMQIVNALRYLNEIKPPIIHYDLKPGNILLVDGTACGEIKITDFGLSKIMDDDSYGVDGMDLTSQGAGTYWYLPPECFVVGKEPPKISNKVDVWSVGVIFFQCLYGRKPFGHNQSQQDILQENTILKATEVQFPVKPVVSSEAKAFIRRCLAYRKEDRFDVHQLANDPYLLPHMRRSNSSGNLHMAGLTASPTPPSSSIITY
inactive: [1] -0.062 | [2] -0.074 | [3] -0.063 | [4] -0.034 | entinostat 0.042 | vorinostat 0.027 | citarinostat 0.049 | silmitasertib -0.002 | [5] 0.002 | [6] -0.074
